The source of these data is the supplement of paper PMC6555819.

The experiment has as its system VDR:RXRa (NR concentration 270 nM, RXRa partner concentration 90 nM). Kind of experiment: PBM binding z-score (relative to random genomic background probes); higher = stronger binding; sequences stand for … in GC…GCGATTGACAGCGTAGAATGAAGG
The procedure:
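Protein-binding microarray (Agilent 4x180K custom design, double-stranded 60-nt probes: 5' GC cap, 34-nt variable region, 24-nt constant primer region; full probe sequence given). Purified or IVT nuclear receptor:RXRα heterodimers (3:1 NR:RXRα, mostly 270:90 nM) or homodimers were incubated for 1 h in PBS with 2% milk and no ligand, then detected with Alexa488 antibodies. Fluorescence from o1-orientation probes (~5 replicates averaged) was converted to z-scores against 500 random hg19 background probes. Variable regions are seed direct-repeat (DR0–DR5) sites, all their single-nucleotide variants and half-site ablations.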
Take ACAACGAGGGCACGCTGAGTTGATAGCAGAGTAG: the PBM binding z-score is 2.01.
In the case of ACTATTAGTTGAGACGAGGGCTACCGATAGGTTG it was -0.103; in that of TCGAGCAGGTTACCAATGGGGCATTCAGCTTTCT, 0.08; in that of CCTATTAGTTGATCATAAGGGCAACCGAAGCTCG, 0.485.
The figure for CGAACTAGTTCAGAACAGGACAGTGAAGGATGAT is -0.0284.
The figure for CCGACTGGGGCATAAGCTTACCATAAGCCAGCCC is -0.79; for TCGAGCAGGCCAGAGGGTCACTCAAGAGGTACGG it is 1.48; for CAAACTCGGTCACAGAGGTCAAAGTCCGTGCGTA it is 7.57.
Take CCTAGTGGGCCAAAAAGGTCATTGATGCCGATAA: the PBM binding z-score stood at 4.82.
CCTGCTAGGTCTTGGTCAGCTAATCTACAGTATG: the PBM binding z-score is -0.434.
In the case of ATCTCTAGGTAACAAGTCCAGTGAAAGAGAGGAC it was 0.103; in that of AGAATCAGGTTATACGTAGATCAGGGAAGAAAGT, 0.368.
The figure for CATACAGGGTCAGCTAGGCCAGTGTAGGGACGGC is 3.86; for CGTCAAGGTTCAACTAAGGTAACGTAAAGCACGC it is 3.94.
ATCTCGAGGTAAAGTTCAGTGAAAGATCGATAGA: the PBM binding z-score was 1.64.
The figure for ATCGAAAGGTCGTGAGGTGAGTCTACAGAAAGGC is 3.66; for ATATGCAGGTTAAGGGTCATTCAGGTTGGTTCGC it is 5.68; for TCTATTAGTTAAAGGGCAACCGACGAGTCCGTTT it is 1.46.
The figure for GCTGCTAGGTCAGGTTGGTCAGATAACGGGTACG is 0.794.
On to TCTGCTAGGTCAGTTGGTCAGCTACCGAGCTGCC, for which the PBM binding z-score was found to be 0.106.
CCTTGTTGGTCAAGGTCACACACGCTATAGGTAC returned a PBM binding z-score of 3.83.
In turn, GCATATAGGTGATACAAGGTGAAAGTCCGATTGT came in with a PBM binding z-score of 0.445.
CCTGCTAGGTCATGGTGAGCTAATCTACAGTATG gave a PBM binding z-score of 1.37.
The figure for ATCTCTAGGTAACAAGTTCAGTGCAAGAGAGGAC is 1.79; for GATACAGGGTCAAGGCCAGAGTTCGCGTATTGAT it is 5.31; for TCATACAGGTAAATGCTAGGTGAAAGTCCGATCT it is 0.69.
In turn, CCTCGGTGGACAACAGGAGGTCAGAGCTGCCAGA registered a PBM binding z-score of 1.07.
The figure for CTTACTGGGCCATTCAGAGGTCATTGATCATATG is 4.23; for ATCTGTAGGTAACCAAGTTCAGTGAATGCCGAAC it is 4.63.
Sequence ACTATTAGTCGAGACGAGGGCAACCGATAGGTTG returned a PBM binding z-score of 0.293.
In the case of CCTTGTTGGTCAGGAGGTCACACACCGGATATGA it was 3.79; in that of ACTAGCAGGCCAAGTTTGGGTCACTCAGACAAAG, 0.43; in that of CAAACTAGGTCACCGGAAGGTCAAACTCCGCATG, 6.17.
The figure for CGAACTTGGTCAAGGACAGTGAATCTCCGCACGC is -0.245.
The sequence GGCACGAGGGCATTCGAGTTGATAGCATGGCGAT registered a PBM binding z-score of 3.54.
Sequence GCTAGTTGGTCAGTAAAGGGTCACACACCGGTCG had a PBM binding z-score of 3.09.
For the sequence TCTCGGAGGACACGAAAGGTCGGAGCTCGACATC, the PBM binding z-score was 1.08.
With TCTTGTAGATCAAAGGCTAAGAAAGCCGAAGCCT, the PBM binding z-score was -0.203.
The figure for CATACAGGGTCAGTTAGGCCAGAGTAGGGACGGC is 3.05; for AGTCAAAGTTCATCTACGTAACGTAAGATATGCT it is 4.77.
